# Results from ChEMBL document CHEMBL1157539, “Thousands of chemical starting points for antimalarial lead identification” (Nature, 2010).
# Assays:
# Type in all cases: functional
# Plasmodium falciparum [1] = assay: GSK_TCMDC: Inhibition of Plasmodium falciparum 3D7 in whole red blood cells, using parasite LDH activity as an index of growth. Test compounds present at 2uM
# Plasmodium falciparum [2] = assay: GSK_TCMDC: Inhibition of Plasmodium falciparum Dd2 in whole red blood cells, using parasite LDH activity as an index of growth. Test compounds present at 2uM
# HepG2 = assay: GSK_TCMDC: Percent inhibition of human HepG2 cell line. Test compounds present at 10uM.
Compound,Inhibition (Plasmodium falciparum [1]),Inhibition (Plasmodium falciparum [2]),Inhibition (HepG2)
COCCNCc1ccc(-c2cccc(CNc3ccc(OC)cc3)c2)cc1.O=C(O)C(F)(F)F,94%,2%,16%
Nc1c(Cl)cc(C(O)CNCCCCCCOCCc2ccc(O)cc2)cc1Cl.O=C(O)/C=C/C(=O)O (stereo not drawn),97%,97%,13%
Cc1cccc2nc(-c3cccc(-c4cccc(C(=O)NCc5nccn5C)c4)c3)[nH]c12,99%,50%,22%
CN(C)c1ccc(CN2CCC(NC(=O)c3ccc(-c4cccc(Cl)c4)s3)CC2)cc1.O=C(O)C(F)(F)F,93%,44%,65%
CN1CCN(c2ccc3[nH]c(-c4ccc(Cc5cc(Cl)ccc5OCc5ccccc5)o4)nc3c2)CC1.Cl,100%,79%,27%
CC(C)(C(=O)Nc1ccc(C2CCC(NCC3CC3)CC2)c(Cl)c1)c1ccc(C(F)(F)F)cc1 (stereo not drawn),97%,18%,64%
CN(C)Cc1ccc(CN2CCN(CCOc3ccc(-c4ccc(Cl)cc4)cc3)CC2)o1,90%,21%,75%
Cc1cc2ncc(C(N)=O)c(Nc3ccc(N4CCOCC4)cc3)c2cc1S(C)(=O)=O.Cl,100%,96%,0%
Nc1ncc(-c2cc3ccccc3o2)c(N)n1,81%,2%,0%
CCC(C)NC(=O)CN1CN(c2ccccc2)C2(CCN(C(=O)c3ccc(-c4ccccc4)cc3)CC2)C1=O (stereo not drawn),100%,100%,0%
Cc1cc(NC(=O)c2ccco2)ccc1OC1CCN(Cc2ccc(F)cc2)CC1.O=C(O)C(F)(F)F,96%,93%,4%
O=CO.c1ccc(CCNc2ccnc(Nc3ccc4cn[nH]c4c3)n2)cc1,100%,100%,54%
Cc1ccc(NC(=O)c2ccc(CN3CCCN(Cc4cccc(Cl)c4)CC3)cc2)cc1C.O=C(O)C(F)(F)F,84%,18%,41%
O=c1cc(NCCCNCc2cccc(OC(F)(F)F)c2)[nH]c2ccccc12,97%,72%,0%
COCCN(C)CCCOc1cc2c(cc1OC)ncn2-c1cc(OCc2ccccc2C(F)(F)F)c(C(N)=O)s1.Cl,98%,49%,24%
N#Cc1ccc(C(=O)Nc2cccc(-c3ccc(CN4CCCC4)cc3)c2)cc1.O=C(O)C(F)(F)F,99%,0%,13%
